Values joined by “and” are separate entries in the source; they are usually repeats but may differ in a detail not shown here. Identical values can stand only once. This is part of a sample that, as a whole, favours compounds with a hit. Of some 83,000 tested, about 20% had one in any assay.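 48-hour exposure, single concentration, 96-well plates; percent growth endpoint where 0 means no net growth. Active: below 10.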 Active and inactive are the calls of the source.

The first assay relates to HCT-15 colon. Put plainly: NCI-60 one-dose screen, 48 h (100 = growth as untreated, 0 = no growth, -100 = all killed). The note with it: 1 µM. The protocol:
Growth inhibition of the HCT-15 human tumor cell line is measured as a screen for anti-cancer activity. Cells are grown in 96 well plates and exposed to the test compound for 48 hours. Compounds are tested at a single concentration, which is 10^-5 M for most compounds. The reported endpoint is percent growth (GI% or GIPRCNT), where numbers from 0 - 100% represent growth inhibition, and numbers from -100% - 0 represent cell death. For example, a value of 40 represents 60% growth inhibition. A value of 0 means no net growth occurred over the course of the experiment. A value of -40 indicates 40% of cells at the beginning of the experiment died by the end of the experiment. A value of -100 means all cells are dead at the end of the experiment.
NCI-60 Human Tumor Cell Lines Screen was performed using the standard one-dose NCI protocol, which is described in more detail at https://dtp.cancer.gov/discovery_development/nci-60/default.htm.
Compounds with GIPRCNT values below 10 were considered active. Activity score was based on GIPRCNT using the following formula: […]
Score is 0 for GIPRCNT values of 100 or above, 50 for GIPRCNT values of 0, and 100 for GIPRCNT values of -100.
With `CNC(=O)c1cc(Oc2ccc(CC(=O)Nc3cc(C(C)(C)C)nn3C)cc2)ccn1`, the growth was 92.7% (inactive).

The same assay, now with this note: 10 µM.
As to `CCc1ccccc1-n1c(N)c(C#N)c(-c2ccc(OC)c(OC)c2)c(C#N)c1=O`, the growth was 101% (inactive). As for `COc1ccc(Cl)cc1C(=O)NCCc1ccc(S(=O)(=O)NC(=O)NC2CCCCC2)cc1`, the growth was 109% (inactive) and 108% (inactive). The same measure, in the same setting: under `CC#C[C@]1(O)CC[C@H]2[C@@H]3CCC4=CC(=O)CCC4=C3[C@@H](c3ccc4c(c3)OCO4)C[C@@]21C` stands 69.3% (inactive); under `CNC(=O)c1cc(Oc2ccc(CC(=O)Nc3cc(C(C)(C)C)nn3C)cc2)ccn1`, 83.1% (inactive).

Still in this assay, the particulars now being: 10 µM unless noted.
Turning to `CNc1ccc2nc3ccc(=[N+](C)C)cc-3sc2c1`, the growth is 17.2% (inactive) and 9.61% (active). With `Cc1cc(N=Nc2ccc(C)c(N=Nc3cc(C)c(N)cc3N)c2)c(N)cc1N`, the growth was 95.9% (inactive) and 44.3% (inactive). Same read-out and setting: the result for `COc1ccc(/C(C#N)=C/c2ccccn2)cc1` reads 96.2% (inactive) and 109% (inactive). On the same count and under the same terms, under `CCCCCN(CCCCC)CC(O)c1cc2c(c3ccccc13)CCCC2` (stereo not given) stands 52.2% (inactive) and 52.1% (inactive); under `Nc1ccc2[nH]c(-c3ccccc3)cc(=O)c2c1`, 73.7% (inactive); under `Nc1ccc2ccc(N)cc2c1`, 74.4% (inactive).

Turning to `COc1ccc(Cn2c(NCCN=C(N)N)nc(=O)n(Cc3ccc(F)cc3)c2=O)cc1`, the growth is 103% (inactive) and 106% (inactive). On the same count and under the same terms, under `O=C(O)c1cc(C(=O)O)cc([N+](=O)[O-])c1` stands 104% (inactive); under `CC(C)(C)c1ccc(O)c(CNC2CCCCC2)c1`, 108% (inactive) and 84.5% (inactive). On the same count and under the same terms, under `CC1=NN(c2ccccc2)C(=O)C1C(=O)c1ccccc1` (stereo not given) stands 108% (inactive); under `Clc1ccc(SSc2ccc(Cl)cc2)cc1`, 98.8% (inactive) and 92.4% (inactive). `CN1CCN(CCC=C2c3ccccc3Sc3ccc(S(=O)(=O)N(C)C)cc32)CC1`: the growth was 46.4% (inactive) and 59.2% (inactive). `CCN(CC)CCNc1cc(-c2cccc(OC(F)(F)F)c2)nc2ccc(N3CCCC3)cc12`: the growth is 24.3% (inactive) and 3.13% (active) and 13.6% (inactive). Still for that read-out and setting: the result for `CNC(=O)c1cccnc1` reads 103% (inactive); that for `O=C=NC(c1ccccc1)(c1ccccc1)c1ccccc1`, 102% (inactive). Same read-out and setting: under `CNC(=O)c1cccc(-c2ccc3c(N4CCOC[C@@H]4C)nc(N4CCOC[C@@H]4C)nc3n2)c1` stands 9.22% (active) and 7.13% (active); under `CC(C)N=c1cc2n(-c3ccc(Cl)cc3)c3ccccc3nc-2cc1Nc1ccc(Cl)cc1`, 14.9% (inactive) and 21% (inactive) and 6.17% (active); under `CC(=O)Nc1cc(S(=O)(=O)O)cc2cc(S(=O)(=O)O)c(N=Nc3ccccc3)c(O)c12`, 116% (inactive) and 111% (inactive). With `O=C(/C=C\c1ccnc2ccccc12)c1ccc([N+](=O)[O-])cc1`, the growth was 87.9% (inactive) and 69.7% (inactive). Same read-out and setting: under `CC1=CCC2CC1C2(C)C` (stereo not given) stands 99.5% (inactive) and 94% (inactive).

With `OC(CSc1ccccc1)CN1CCN(c2cccc(Cl)c2)CC1` (stereo not given), the growth was 105% (inactive) and 101% (inactive). Turning to `CCN(CC)CCC(CNc1c2ccc([N+](=O)[O-])cc2nc2cc(OC)c(OC)cc12)c1ccccc1` (stereo not given), the growth is -29.4% (active) and -71.4% (active). With `Nc1ccccc1Nc1ccccc1`, the growth was 86.8% (inactive) and 83.1% (inactive). Still for that read-out and setting: under `Nc1ncnc2c1ncn2C1CC(O)C(CO)O1` (stereo not given) stands 107% (inactive) and 111% (inactive). For the compound `CCN(CC)CCc1nc(-c2ccccc2)no1`, the growth was 78.8% (inactive) and 111% (inactive). On the same count and under the same terms, the result for `CC(C)Oc1ccc2cc(-c3nn(CC4CCNCC4)c4ncnc(N)c34)ccc2c1` reads 61.9% (inactive) and -7.35% (active); that for `O=C(Nc1cccc(Cl)c1)c1cc2ccccc2cc1O`, 16.3% (inactive) and 9.55% (active); that for `Cn1c(SSc2ccc(-c3cccnc3)n2C)ccc1-c1cccnc1`, 111% (inactive) and 104% (inactive).

With `COc1c(/C(C)=N/N=c2sc(C(C)=O)nn2-c2ccc(Cl)cc2)c(Oc2ccccc2)c(OC)c2occc12`, the growth is 102% (inactive) and 92.6% (inactive). On the same count and under the same terms, under `CNC(=O)c1ccc(C)c(-n2c(C)cc(OCc3ccc(F)cc3F)c(Br)c2=O)c1` stands 91% (inactive) and 97.1% (inactive). As to `Cc1ccc(-c2noc(C)n2)cc1`, the growth was 101% (inactive).

The assay is the same for the next values; noted with them: 30 µM.
For `CNC(=O)c1cc(Oc2ccc(CC(=O)Nc3cc(C(C)(C)C)nn3C)cc2)ccn1`, the growth was 70.5% (inactive).

Still in this assay, the particulars now being: 100 µM.
As to `CCc1ccccc1-n1c(N)c(C#N)c(-c2ccc(OC)c(OC)c2)c(C#N)c1=O`, the growth was 81.2% (inactive). On the same count and under the same terms, the result for `COc1ccc(Cl)cc1C(=O)NCCc1ccc(S(=O)(=O)NC(=O)NC2CCCCC2)cc1` reads 42.6% (inactive); that for `CC#C[C@]1(O)CC[C@H]2[C@@H]3CCC4=CC(=O)CCC4=C3[C@@H](c3ccc4c(c3)OCO4)C[C@@]21C`, -13.9% (active).

Source of the values: PubChem BioAssay (NCI).
